Inconclusive results are not listed. Active and inactive are the calls of the source. The call rests on the fitted dose curve; in most records, active means well fitted curve in the direction sought with a large enough effect; inconclusive means small, poorly fitted or top-dose-only effect, or another doubt; inactive means no such curve, though single readings can be large; an effect the other way counts as inactive or inconclusive. *1 amine or outer side, *2 acyl side, *3 side chain or, on linkers, in order; H or OH if unused. Where a SMILES comes first, the peptide text is derived from it. [ ]: non-standard residue; d: D form. X5 = CC(CC(O[*:1])C(=O)[*:2])C(=O)O; NMeV = CN[CH](C(=O)O)C(C)C; NMeA = CN[CH](C)C(=O)O; βAla = NCCC(=O)O
How the values were obtained:
[1] = system: Zika virus NS2B-NS3 protease (linked construct); experiment: Primary screen NINDS Rhodamine qHTS for Zika virus inhibitors (AID 1347160); further: nearly all actives have a fitted effect of over 55% in size
Outline: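 Enzyme (25 nM, linked NS2B-NS3) was preincubated 15 min with compound in 10 mM Tris-HCl pH 8.0, 0.01% Tween 20. Rhodamine110 substrate (1.5 microM) was then added and fluorescence read at start and after 15 min.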

[2] = target: Calcium and integrin-binding protein 1 (Homo sapiens) (UniProt Q99828); experiment: Primary qHTS for Identification of Calcium Integrin Binding Protein 1 (CIB1) Competitor (AID 1508620);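 further: GST tagged CIB1 binding a fluorescein labelled alphaIIb integrin peptide tracer; top concentration of the series differs between compounds; on the % scale 0 is the no-effect control and ±100 the full control effect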
Sequence of Calcium and integrin-binding protein 1 (Homo sapiens) (Q99828 whole entry, looked up): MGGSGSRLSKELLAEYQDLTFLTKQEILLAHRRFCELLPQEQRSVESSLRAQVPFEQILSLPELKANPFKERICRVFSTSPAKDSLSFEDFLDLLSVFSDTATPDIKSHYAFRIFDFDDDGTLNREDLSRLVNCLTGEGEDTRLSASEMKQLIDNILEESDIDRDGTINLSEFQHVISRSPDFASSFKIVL
Outline: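 Fluorescence polarization competition: CIB1-GST (1 uM final) preincubated with compound 15 min at room temperature, then FITC-labeled alphaIIb peptide (100 nM final) added for another 15 min. Polarization read at Ex 480/Em 540.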

[3] = target: Glutathione peroxidase 1 (Homo sapiens) (UniProt P07203); experiment: Primary qHTS Assay for Inhibitors of Recombinant Selenoprotein Glutathione Peroxidase 1 (GPX1) (AID 1845191); further: nearly all actives have a fitted effect of over 65% in size
Sequence of Glutathione peroxidase 1 (Homo sapiens) (P07203 whole entry, looked up): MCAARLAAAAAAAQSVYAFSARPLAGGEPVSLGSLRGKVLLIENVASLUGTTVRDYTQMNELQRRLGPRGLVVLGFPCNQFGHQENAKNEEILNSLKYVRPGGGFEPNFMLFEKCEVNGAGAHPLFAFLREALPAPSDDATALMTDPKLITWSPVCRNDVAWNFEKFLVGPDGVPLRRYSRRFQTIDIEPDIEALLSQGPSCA
Outline: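 GPX1 10 nM, GR 100 nM, GSH 1 mM, NADPH 0.5 mM, CHP 0.5 mM (final). 30-min cpd preincubation, RT. Ex340/Em450 read t=0, t=15 min.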

[4] = target: Phospholipid hydroperoxide glutathione peroxidase GPX4 (Homo sapiens) (UniProt P36969); experiment: Primary qHTS Assay for Inhibitors of Recombinant Selenoprotein Glutathione Peroxidase 4 (GPX4) (AID 1845192); further: on the % scale 0 is the no-effect control and ±100 the full control effect; nearly all actives have a fitted effect of over 65% in size
Sequence of Phospholipid hydroperoxide glutathione peroxidase GPX4 (Homo sapiens) (P36969 whole entry, looked up): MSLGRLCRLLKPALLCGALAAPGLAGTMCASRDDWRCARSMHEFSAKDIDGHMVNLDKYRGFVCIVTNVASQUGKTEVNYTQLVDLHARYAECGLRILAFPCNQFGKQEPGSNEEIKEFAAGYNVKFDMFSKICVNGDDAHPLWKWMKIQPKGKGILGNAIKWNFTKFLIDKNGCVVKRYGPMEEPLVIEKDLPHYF
Outline: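 qHTS, GR-coupled: GPX4 200 nM + cpd 30 min RT → GSH 1 mM, NADPH 0.5 mM, GR 100 nM → CHP 0.5 mM start; fluor 340/450 at t0 and t15 min; no-enzyme wells as control.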

[5] = target: Luciferin 4-monooxygenase (Photinus pyralis) (UniProt P08659); experiment: Primary firefly luciferase (FLuc) qHTS assay for identification of artifact compounds. (AID 1845220); settings: outcome: dose series up to 54.1 µM unless noted;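 further: plate controls were DMSO vehicle for no effect and no enzyme for full effect; nearly all actives have a fitted effect of over 60% in size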
Outline: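 Reaction readout was CCD-imaged luminescence, taken 5 min after adding 10 nM purified firefly enzyme to compound-treated wells holding 10 uM luciferin and ATP in pH 7.6 buffer.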

[6] = Primary fluorescence-based thiol-reactive (MSTI) qHTS assay for identification of artifact compounds. (AID 1845221);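 further: thiol-reactive compounds lower the probe fluorescence signal; nearly all actives have a fitted effect of over 65% in size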
Outline: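 Curve-fitted percent inhibition (4-parameter Hill) derived from fluorescence, Ex 525/Em 598 nm, scaled with Acetyl-MSTI and MSTI; 1 h incubation at room temperature.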

[7] = system: Nanoluciferase (engineered Oplophorus gracilirostris luciferase); experiment: Primary Nanoluciferase (NLuc) qHTS assay for identification of artifact compounds. (AID 1845222);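 further: NLuc secreted into diluted conditioned medium of S16 cells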
Outline: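 Concentration-response data were obtained by luminescence after 5 min with Nano-Glo substrate at 1:100. The enzyme was diluted S16 NLuc-expressing cell medium, preincubated with compound for 15 min at RT. Curves were fitted with a 4-parameter Hill model.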

[8] = Primary redox qHTS assay for identification of artifact compounds. (AID 1845223);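 further: 0% = DMSO and 100% = reference compound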
Outline: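 Redox-cycling detection via DTT (250 uM final) oxidation coupled to Amplex Red (25 uM)/HRP (250 mU/mL) in HBSS. 15 min preincubation plus 30 min after DTT, room temperature. Ex/Em 525/598 nm; 4-parameter Hill fit against DMSO and 10 uM DA3003.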

CRL-7250 = normal cell line; experiment: Cytotoxic Profiling of Annotated Libraries Using Quantitative High-Throughput Screening (AID 1296008); settings: Five cell lines viability, CellTiter-Glo ATP luminescence, 48-72 h; max response: stronger effect = lower value; further: nearly all actives have a fitted effect of over 60% in size; on max response: on the % scale 0 is the no-effect control and ±100 the full control effect
Outline: (§1)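 Compounds were pin-transferred onto cells and incubated 48 or 72 hr at 37 degree Celsius, 95% humidity. CellTiter-Glo was added, plates sat 10 min at room temperature, then ATP-coupled luminescence was imaged as the viability read-out.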

KB-3-1 = experiment: as above; settings: Five cell lines viability, CellTiter-Glo ATP luminescence, 48-72 h; max response: stronger effect = lower value
Outline: as §1

C33A = experiment: Primary qHTS to identify gynecologic anti-cancer compounds using libraries of approved drugs and bioactive compounds (AID 1345084); settings: Gynecologic cancer cell panel viability, ATPlite luminescence, 48 h; series mostly up to 57.5 µM; further: on the % scale 0 is the no-effect control and ±100 the full control effect; nearly all actives have a fitted effect of over 55% in size
Outline: (§2)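 Cytotoxicity screen measuring ATP content by luciferase luminescence. Each compound is applied at five concentrations for 48 h at 37 C with 5% CO2.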

CAOV3 = experiment: as above; settings: Gynecologic cancer cell panel viability, ATPlite luminescence, 48 h; series mostly up to 57.5 µM
Outline: as §2

CASKI = experiment: as above; settings: Gynecologic cancer cell panel viability, ATPlite luminescence, 48 h; series mostly up to 57.5 µM
Outline: as §2

Es-2 = experiment: as above; settings: Gynecologic cancer cell panel viability, ATPlite luminescence, 48 h; series mostly up to 57.5 µM
Outline: as §2

Hek293T = experiment: as above; settings: Gynecologic cancer cell panel viability, ATPlite luminescence, 48 h, control line for the selectivity index; series mostly up to 57.5 µM
Outline: as §2

JEG-3 = experiment: as above; settings: Gynecologic cancer cell panel viability, ATPlite luminescence, 48 h; series mostly up to 57.5 µM
Outline: as §2

OV90 = experiment: as above; settings: Gynecologic cancer cell panel viability, ATPlite luminescence, 48 h; series mostly up to 57.5 µM
Outline: as §2

PA-1 = experiment: as above; settings: Gynecologic cancer cell panel viability, ATPlite luminescence, 48 h; series mostly up to 57.5 µM
Outline: as §2

Tov-21-G = experiment: as above; settings: Gynecologic cancer cell panel viability, ATPlite luminescence, 48 h; series mostly up to 57.5 µM
Outline: as §2

Tov112D = experiment: as above; settings: Gynecologic cancer cell panel viability, ATPlite luminescence, 48 h; series mostly up to 57.5 µM
Outline: as §2

C[C@]12CC[C@@H](O)C[C@@H]1CC[C@@H]1[C@@H]2CC[C@]2(C)C(=O)[C@@H](Br)C[C@@H]12
inactive: Potency [1] | Potency [2] | Potency [3] | Potency [4] | outcome [5] | Potency [6] | Potency [7] | Potency [8] | max response (CRL-7250) -20.8% | max response (KB-3-1) 9.47% | Potency (C33A) | Potency (CAOV3) | Potency (CASKI) | Potency (Es-2) | Potency (Hek293T) | Potency (JEG-3) | Potency (OV90) | Potency (PA-1) | Potency (Tov-21-G) | Potency (Tov112D)

CN1C(=O)C(Cc2ccc3ccccc3c2)N=C(c2ccc(O)cc2)c2cc(Cl)ccc21 (stereo unspecified)
inactive: Potency [3] | Potency [4] | Potency [6] | Potency [7] | Potency [8] | max response (CRL-7250) -21.8% | max response (KB-3-1) -24.1% | Potency (C33A) | Potency (CAOV3) | Potency (CASKI) | Potency (Es-2) | Potency (Hek293T) | Potency (JEG-3) | Potency (OV90) | Potency (PA-1) | Potency (Tov-21-G) | Potency (Tov112D)

CCC(C)C1NC(=O)C2CCCN2C(=O)C(CC(C)C(=O)O)OC(=O)CCNC(=O)C(C)N(C)C(=O)C(C(C)C)N(C)C1=O (stereo unspecified) (cyclo([X5]PI[NMeV][NMeA][βAla]); configuration not given here)
inactive: Potency [1] | Potency [2] | Potency [3] | Potency [4] | Potency [6] | Potency [7] | Potency [8] | max response (CRL-7250) -24.2% | outcome (KB-3-1) | Potency (C33A) | Potency (CAOV3) | Potency (CASKI) | Potency (Es-2) | Potency (Hek293T) | Potency (JEG-3) | Potency (OV90) | Potency (PA-1) | Potency (Tov-21-G) | Potency (Tov112D)

C=C1CC[C@H]2[C@@H](/C=C(\C)C(=O)[C@@]3(OC(C)=O)C[C@H](C)[C@H](OC(=O)c4ccccc4)[C@@H]3[C@H]1OC(C)=O)C2(C)C
inactive: Potency [1] | Potency [2] | Potency [3] | Potency [4] | outcome [5] | Potency [6] | Potency [7] | Potency [8] | max response (CRL-7250) 1.55% | max response (KB-3-1) 4.96% | Potency (C33A) | Potency (CAOV3) | Potency (CASKI) | Potency (Es-2) | Potency (Hek293T) | Potency (JEG-3) | Potency (OV90) | Potency (PA-1) | Potency (Tov-21-G) | Potency (Tov112D)

C=C(C)[C@@]12O[C@@H]1[C@@]1(C)C(=C[C@H]2O)CC[C@@H](O)[C@@H]1C
inactive: Potency [1] | Potency [2] | Potency [3] | Potency [4] | outcome [5] | Potency [6] | Potency [7] | Potency [8] | max response (CRL-7250) -1.42% | outcome (KB-3-1) | Potency (C33A) | Potency (CAOV3) | Potency (CASKI) | Potency (Es-2) | Potency (Hek293T) | Potency (JEG-3) | Potency (OV90) | Potency (PA-1) | Potency (Tov-21-G) | Potency (Tov112D)
